Drawing on PubChem BioAssay (NCATS), this text covers activity, negative = inhibition, outcome and redox activity (% of DA3003) for 23 compounds.

Molecules are shown by their SMILES. Unmarked numbers belong to inactive results. Results filed as inconclusive are left out. Calls of active or inactive are those of the source. Calls come from the whole dose curve; as a rule, active = well fitted curve in the direction sought with a large enough effect; inconclusive = small, poorly fitted or top-dose-only effect, or another doubt; inactive = no such curve, though single readings can be large; an effect the other way counts as inactive or inconclusive.

One experiment relates to Nanoluciferase (engineered Oplophorus gracilirostris luciferase). Put plainly: Primary Nanoluciferase (NLuc) qHTS assay for identification of artifact compounds. (AID 1845222).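 Note: 0% = DMSO and -100% = no enzyme.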 Conditions: NLuc-conditioned medium, Nano-Glo luminescence, 5 min; series mostly up to 54.1 µM. In short, it runs like this:
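Luminescence from secreted NLuc (filtered, 1:55-diluted S16 cell medium) read 5 min after Nano-Glo substrate; compounds preincubated 15 min, RT. Hill fits of inhibition normalized to DMSO and no-enzyme.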
A general note: Quantitative high-throughput screening tests each substance at several concentrations.
For `C=CC(C)(O)CC/C=C(\C)C(=O)O[C@H]1[C@H](O)[C@@H](CO)O[C@@H](OC(=O)[C@]23CCC(C)(C)CC2C2=CCC4[C@@]5(C)CC[C@H](O[C@@H]6O[C@H](CO[C@@H]7OC[C@H](O)[C@H](O)[C@H]7O[C@@H]7OC[C@@H](O)[C@H](O)[C@H]7O)[C@@H](O)[C@H](O)[C@H]6O)C(C)(C)C5CC[C@@]4(C)[C@]2(C)CC3)[C@@H]1OC1OC(C)C(O[C@@H]2OC[C@@H](O)[C@H](O[C@@H]3OC[C@@H](O)[C@H](O)[C@H]3O)[C@H]2O)C(O)C1O` (some centres not stated), the activity, negative = inhibition was 1.73% [at 11.6 µM].
On to `C[C@]12CC[C@H]3[C@@H]([C@H](O)CC4=CC(=O)CC[C@@]43C)[C@@H]1CC[C@@H]2O`, for which the compound was called inactive.
On the same count and under the same terms, as for `CCOc1ccccc1-n1c(C(C)N2CCN(C(=O)COc3ccc(Cl)cc3)CC2)nc2ccccc2c1=O` (configuration not stated), the entry is “inactive”.
`C=C1[C@@H]2CC[C@@]3(C)[C@H](c4ccoc4)OC(=O)C[C@]13O[C@H]1CC(=O)C(C)(C)[C@H](C(OC(C)=O)C(=O)OC)[C@]12C` (some centres not stated): the result was inactive.
Same read-out and setting: as for `CN1[C@@H]2CC[C@H]1CC(OC(=O)C1C=Nc3ccccc31)C2` (some centres not stated), the entry is “inactive”.

Test system in another experiment: not listed separately
Put plainly: Primary redox qHTS assay for identification of artifact compounds. (AID 1845223).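 Note: 0% = DMSO and 100% = reference compound.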 Conditions: Amplex Red/HRP redox cycling with DTT, fluorescence; series mostly up to 53.8 µM. In short, it runs like this:
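Redox-cycling detection via DTT (250 uM final) oxidation coupled to Amplex Red (25 uM)/HRP (250 mU/mL) in HBSS. 15 min preincubation plus 30 min after DTT, room temperature. Ex/Em 525/598 nm; 4-parameter Hill fit against DMSO and 10 uM DA3003.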
For the compound `C=C(C)[C@H]1O[C@H]2CC[C@@]3(C)[C@@](O)(CC[C@H]4[C@@H]5OC(C)(C)[C@H]6C[C@@H]7C(=C)Cc8c(Cl)cc9[nH]c(c5c9c8[C@@]76O)[C@@]43C)[C@]23O[C@@H]3[C@H]1O`, the result was inactive.
Consider `CCCN1CCO[C@H]2c3cc(O)ccc3OC[C@@H]21`, for which the result was inactive.
In the case of `COC(=O)C1(C)CCC(O)C2(C)c3c(O)cc(C(C)C)cc3C(O)C(OC(C)=O)C12` (configuration not stated), the outcome was inactive.
Regarding `CCN1C[C@]2(COC(=O)c3ccccc3N3C(=O)C[C@H](C)C3=O)CC[C@H](OC)[C@@]34[C@@H]5C[C@H]6[C@H](OC)[C@@H]5[C@](O)(C[C@@H]6OC)[C@](O)([C@@H](OC)[C@H]23)[C@@H]14`, the compound was classed as inactive.
On to `C=C[C@H]1[C@H](O[C@@H]2O[C@H](CO)[C@@H](O)[C@H](O)[C@H]2O)OC=C2C(=O)OCC[C@H]21`, for which the outcome was inactive.
Still for that read-out and setting: as for `Cc1cn(C[C@H](N)C(=O)O)c(=O)n(Cc2cc(-c3ccccc3)sc2C(=O)O)c1=O`, the entry is “inactive”; as for `C=C(CO)C(=O)O[C@H]1C/C(C)=C/CC/C(CO)=C/[C@H]2OC(=O)C(=C)[C@H]12`, “inactive”.
Same read-out and setting: as for `COC1=CC(=O)O[C@@H](CCc2ccccc2)C1`, the entry is “inactive”; as for `C[C@H](NC(=O)Cc1cc(F)cc(F)c1)C(=O)N[C@@H]1N=C(c2ccccc2)c2ccccc2N(C)C1=O`, “inactive”.
On the same count and under the same terms, then `CCN1CC2(COC)C3[C@@H](OC)C4C1C3(C1C[C@]3(O)[C@H](OC(=O)c5ccccc5)C1[C@]4(OC(C)=O)[C@@H](O)[C@@H]3OC)[C@H](OC)C[C@H]2O` (some centres not stated), with “inactive”.
For `CN1[C@H]2C[C@H](OC(=O)[C@H](CO)c3ccccc3)C[C@@H]1[C@@H](O)C2`, the compound was called inactive.
On the same count and under the same terms, as for `CN1C(=O)N(c2ccc(C#N)c(C(F)(F)F)c2)C(=O)[C@]1(CO)c1ccccc1`, the entry is “inactive”.
For the compound `COc1cc(CCNCc2ccccc2O)c(OC)cc1C#N`, the call was inactive.
Same read-out and setting: as for `C1=C2CCCN[C@H]2[C@@H]2C[C@H]1[C@H]1CCCCN1C2`, the entry is “inactive”; as for `C[C@H]1O[C@@H](O[C@H]2C[C@@H](O)[C@]3(CO)C4C(CC[C@]3(O)C2)[C@@]2(O)CC[C@H](C3=CC(=O)OC3)[C@@]2(C)C[C@H]4O)[C@@H](O)[C@@H](O)[C@H]1O` (some centres not stated), “inactive”.
Still for that read-out and setting: then `N#CC(OC1OC(COC2OC(CO)C(O)C(O)C2O)C(O)C(O)C1O)c1ccccc1` (configuration not stated), with “inactive”; and `CCc1c(C(=O)C(N)=O)c2c(OCC(=O)OC)cccc2n1Cc1ccccc1`, with “inactive”.
On the same count and under the same terms, as for `CC(C)=C1CC[C@]23CO[C@H](C2)[C@@](O)(C(=O)O)CCC13` (some centres not stated), the entry is “inactive”.
With `C=CC(C)(O)CC/C=C(\C)C(=O)O[C@H]1[C@H](O)[C@@H](CO)O[C@@H](OC(=O)[C@]23CCC(C)(C)CC2C2=CCC4[C@@]5(C)CC[C@H](O[C@@H]6O[C@H](CO[C@@H]7OC[C@H](O)[C@H](O)[C@H]7O[C@@H]7OC[C@@H](O)[C@H](O)[C@H]7O)[C@@H](O)[C@H](O)[C@H]6O)C(C)(C)C5CC[C@@]4(C)[C@]2(C)CC3)[C@@H]1OC1OC(C)C(O[C@@H]2OC[C@@H](O)[C@H](O[C@@H]3OC[C@@H](O)[C@H](O)[C@H]3O)[C@H]2O)C(O)C1O` (some centres not stated), the redox activity (% of DA3003) was -6.27% [at 11.5 µM].
In the case of `C[C@]12CC[C@H]3[C@@H]([C@H](O)CC4=CC(=O)CC[C@@]43C)[C@@H]1CC[C@@H]2O`, the outcome was inactive.
With `C=C1[C@@H]2CC[C@@]3(C)[C@H](c4ccoc4)OC(=O)C[C@]13O[C@H]1CC(=O)C(C)(C)[C@H](C(OC(C)=O)C(=O)OC)[C@]12C` (some centres not stated), the compound was classed as inactive.
Turning to `CN1[C@@H]2CC[C@H]1CC(OC(=O)C1C=Nc3ccccc31)C2` (some centres not stated), the compound was classed as inactive.
